# Assay results taken from PubChem BioAssay (NCATS).
# Records with an inconclusive call do not appear. Unmarked numbers belong to inactive results. The source made the active and inactive calls. The call rests on the fitted dose curve; in most records, active means well fitted curve in the direction sought with a large enough effect; inconclusive means small, poorly fitted or top-dose-only effect, or another doubt; inactive means no such curve, though single readings can be large; an effect the other way counts as inactive or inconclusive.
# Legend:
# [1] = qHTS of pediatric cancer cell lines to identify multiple opportunities for drug repurposing: Primary screen for TC32 cells (AID 1347089); further: on the % scale 0 is the no-effect control and ±100 the full control effect; nearly all actives have a fitted effect of over 60% in size
# Procedure, shortened: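 Luminescent ATP read-out (CellTiter-Glo) of metabolically active TC32 cells after 48 h exposure. Concentration-response curves came from 11-point (MIPE, 0.78 nM–46 µM) or 8-point (NPC, 0.59 nM–46 µM) primary titrations; follow-up used 11 points.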
# [2] = qHTS of pediatric cancer cell lines to identify multiple opportunities for drug repurposing: Primary screen for DAOY cells (AID 1347090); further: nearly all actives have a fitted effect of over 55% in size; further: potency means the concentration at half of the fitted maximal effect;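 on activity change, negative = cytotoxic: series mostly up to about 46 µM; plate controls were DMSO for no effect and bortezomib for full effect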
# Procedure, shortened: (§1)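 Eight- or eleven-point concentration series, 48 h treatment at 37 degrees C in growth media; readout CellTiter-Glo luminescence. Potency and efficacy were taken from the concentration-response curves.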
# [3] = qHTS of pediatric cancer cell lines to identify multiple opportunities for drug repurposing: Primary screen for A673 cells (AID 1347092); further: nearly all actives have a fitted effect of over 45% in size; further: potency means the concentration at half of the fitted maximal effect; on activity change, negative = cytotoxic: on the % scale 0 is the no-effect control and ±100 the full control effect
# Procedure, shortened: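 Cell viability of A673 measured by CellTiter-Glo ATP luminescence after 48 hours compound exposure. Dilution series spanned 0.78 nM to 46 µM (MIPE, 11-point) or 0.59 nM to 46 µM (NPC, 8-point); bortezomib 2.3 uM positive control.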
# [4] = qHTS of pediatric cancer cell lines to identify multiple opportunities for drug repurposing: Primary screen for SK-N-MC cells (AID 1347093); further: potency means the concentration at half of the fitted maximal effect;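 on activity change, negative = cytotoxic: series mostly up to about 46 µM; plate controls were DMSO neutral control for no effect and bortezomib for full effect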
# Procedure, shortened: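 Metabolically active cells were quantified by ATP-dependent luminescence (CellTiter-Glo, 15 min at room temperature) following 48 h treatment. Cells had been plated at 500-1,000 per well and settled for 5 h beforehand.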
# [5] = qHTS of pediatric cancer cell lines to identify multiple opportunities for drug repurposing: Primary screen for BT-37 cells (AID 1347094); further: potency means the concentration at half of the fitted maximal effect;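 on activity change, negative = cytotoxic: series mostly up to about 57 µM; plate controls were DMSO for no effect and bortezomib for full effect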
# Procedure, shortened: (§2)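 Following a 5-hour attachment period, cells at 500-1,000/well received compounds and were cultured for 48 hours. CellTiter-Glo was added and luminescence read to estimate viable, metabolically active cells.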
# [6] = qHTS of pediatric cancer cell lines to identify multiple opportunities for drug repurposing: Primary screen for U-2 OS cells (AID 1347096); further: nearly all actives have a fitted effect of over 50% in size; further: potency means the concentration at half of the fitted maximal effect;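 on activity change, negative = cytotoxic: plate controls were DMSO wells for no effect and bortezomib positive control wells for full effect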
# Procedure, shortened: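 Cells (500-1,000/well) in growth media were settled 5 h at 37 degrees C, then given compounds for 48 h. Viability was read as CellTiter-Glo luminescence. Primary runs used MIPE at 11 points (0.78 nM-46 µM) and NPC at 8 points (0.59 nM-46 µM); follow-ups used 11 points.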
# [7] = qHTS of pediatric cancer cell lines to identify multiple opportunities for drug repurposing: Primary screen for SJ-GBM2 cells (AID 1347091); further: potency means the concentration at half of the fitted maximal effect;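 on activity change, negative = cytotoxic: plate controls were DMSO neutral control for no effect and bortezomib for full effect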
# Procedure, shortened: as §1
# [8] = qHTS of pediatric cancer cell lines to identify multiple opportunities for drug repurposing: Primary screen for NB-EBc1 cells (AID 1347095); further: potency means the concentration at half of the fitted maximal effect;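 on activity change, negative = cytotoxic: plate controls were DMSO neutral control for no effect and bortezomib for full effect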
# Procedure, shortened: as §2
# [9] = qHTS of pediatric cancer cell lines to identify multiple opportunities for drug repurposing: Primary screen for Saos-2 cells (AID 1347097); further: nearly all actives have a fitted effect of over 40% in size; further: potency means the concentration at half of the fitted maximal effect; on activity change, negative = cytotoxic: on the % scale 0 is the no-effect control and ±100 the full control effect
# Procedure, shortened: as §2
structure (smiles),measurement,setting,value
CC(C)(O)CC(=O)NCCn1ccc2ncnc(Nc3ccc(Oc4cccc(C(F)(F)F)c4)c(Cl)c3)c21,Potency,[1],inactive
same,Potency,[2],0.469 µM (active)
same,Potency,[3],0.372 µM (active)
same,Potency,[4],0.743 µM (active)
same,Potency,[5],24.3 µM (active)
same,Potency,[6],inactive
CNc1nc(-c2ccc3c(N)n[nH]c3c2)cc(N2C[C@@H](C(=O)NC3CCCCC3)CC[C@@H]2C)n1,Potency,[1],inactive
same,Potency,[7],23.5 µM (active)
same,Potency,[4],4.18 µM (active)
CC[C@@H]([C@H](C)O)n1ncn(-c2ccc(N3CCN(c4ccc(OCC5CO[C@@](Cn6cncn6)(c6ccc(F)cc6F)C5)cc4)CC3)cc2)c1=O (some centres undefined),Potency,[1],inactive
same,Potency,[7],18.7 µM (active)
same,Potency,[3],18.7 µM (active)
same,Potency,[8],20.9 µM (active)
same,Potency,[6],inactive
same,Potency,[9],26.4 µM (active)
Cn1cnc(-c2cc3nccc(Oc4ccc(NC(=S)NC(=O)Cc5ccccc5)cc4F)c3s2)c1,Potency,[1],inactive
same,Potency,[7],0.0469 µM (active)
same,Potency,[3],29.6 µM (active)
same,Potency,[9],16.6 µM (active)
OCCn1cc(-c2ccc3c(c2)CCC3=NO)c(-c2ccncc2)n1,Potency,[1],inactive
same,Potency,[7],inactive
same,Potency,[8],inactive
same,Potency,[6],inactive
same,Potency,[9],inactive
C#CCN(C)CC1=Cc2ccccc2Oc2ccccc21,Potency,[1],inactive
same,Potency,[7],inactive
same,Potency,[5],inactive
same,Potency,[6],inactive
CN[C@@H]1CN(c2ccc3c(=O)c(C(=O)O)cn(-c4nccs4)c3n2)C[C@@H]1OC,Potency,[2],8.12 µM (active)
same,Potency,[7],1.15 µM (active)
same,Potency,[3],8.12 µM (active)
same,Potency,[4],1.29 µM (active)
same,Potency,[5],3.35 µM (active)
same,Potency,[8],0.407 µM (active)
same,Potency,[6],inactive
same,Potency,[9],inactive
O=C(Nc1ncc(SCCN2CCCC2)s1)[C@]1(c2ccc(S(=O)(=O)C3CC3)cc2)C[C@@H]1C1CCCCC1,Potency,[1],inactive
same,Potency,[7],23.5 µM (active)
same,Potency,[3],18.7 µM (active)
same,Potency,[4],20.9 µM (active)
same,Potency,[5],30.6 µM (active)
same,Potency,[8],26.4 µM (active)
same,Potency,[6],23.5 µM (active)
same,Potency,[9],33.2 µM (active)
Cc1[nH]c(C=C2C(=O)Nc3ccc(S(=O)(=O)N(C)c4cccc(Cl)c4)cc32)c(C)c1C(=O)N1CCN(C)CC1,Potency,[2],23.5 µM (active)
same,Potency,[7],2.09 µM (active)
same,Potency,[3],23.5 µM (active)
same,Potency,[4],11.8 µM (active)
same,Potency,[5],24.3 µM (active)
same,Potency,[8],14.8 µM (active)
same,Potency,[6],18.7 µM (active)
same,Potency,[9],18.7 µM (active)
NC(=O)c1nnn(Cc2cc(Cl)c(C(=O)c3ccc(Cl)cc3)c(Cl)c2)c1N,Potency,[1],inactive
same,Potency,[7],18.7 µM (active)
same,Potency,[4],23.5 µM (active)
same,Potency,[6],inactive
same,Potency,[9],23.5 µM (active)
Cc1cc(OCCCS(C)(=O)=O)cc(C)c1-c1cccc(COc2ccc3c(c2)OC[C@H]3CC(=O)O)c1,Potency,[1],inactive
same,Potency,[7],26.4 µM (active)
same,Potency,[6],inactive
same,Potency,[9],33.2 µM (active)
Cc1cccc2c1CC[C@H](CN1CCC(c3c(Cl)cccc3Cl)CC1)C[C@@H]2O,Potency,[2],inactive
same,Potency,[7],inactive
same,Potency,[4],9.35 µM (active)
same,Potency,[5],30.6 µM (active)
same,Potency,[8],inactive
CO[C@H]1C=CO[C@@]2(C)Oc3c(C)c(O)c4c(O)c(c(C=NN5CCN(C)CC5)c(O)c4c3C2=O)NC(=O)C(C)=CC=C[C@H](C)[C@H](O)[C@@H](C)[C@@H](O)[C@@H](C)[C@H](OC(C)=O)[C@H]1C,"activity change, negative = cytotoxic",[1],6.56% [at 9.17 µM]
same,"activity change, negative = cytotoxic",[7],4.67% [at 9.22 µM]
same,"activity change, negative = cytotoxic",[3],0.264% [at 9.22 µM]
same,"activity change, negative = cytotoxic",[4],-4.39% [at 9.22 µM]
same,"activity change, negative = cytotoxic",[5],-9.92% [at 11.5 µM]
same,"activity change, negative = cytotoxic",[8],-7.84% [at 9.22 µM]
same,"activity change, negative = cytotoxic",[6],-1.44% [at 9.22 µM]
O=C(C=Cc1ccc(O)cc1)c1ccc(O)cc1O,Potency,[1],inactive
same,Potency,[3],18.7 µM (active)
same,Potency,[4],37.2 µM (active)
same,Potency,[9],18.7 µM (active)
COc1cc2c(cc1Cc1cccc(Cl)c1F)c(=O)c(C(=O)O)cn2[C@H](CO)C(C)C,Potency,[1],inactive
same,Potency,[5],13.7 µM (active)
CN(C(Cc1ccc(OS(=O)(=O)c2cccc3cnccc23)cc1)C(=O)N1CCN(c2ccccc2)CC1)S(=O)(=O)c1cccc2cnccc12 (centres undefined),Potency,[3],18.7 µM (active)
same,Potency,[4],0.418 µM (active)
same,Potency,[5],inactive
CCCCc1ccc(NS(=O)(=O)c2ccc(C)c(C(=O)N3CCN(c4cccc(C)c4C)CC3)c2)cc1,Potency,[1],inactive
same,Potency,[7],20.9 µM (active)
same,Potency,[6],inactive
Clc1ccc(COC(Cn2ccnc2)c2ccc(Cl)cc2Cl)c(Cl)c1 (centres undefined),Potency,[1],inactive
same,Potency,[7],18.7 µM (active)
same,Potency,[3],23.5 µM (active)
CCOC(=O)[C@H]1O[C@H]1C(=O)N[C@@H](CC(C)C)C(=O)NCCC(C)C,Potency,[2],inactive
same,Potency,[7],inactive
same,Potency,[3],18.7 µM (active)
same,Potency,[5],inactive
same,Potency,[8],inactive
same,Potency,[6],inactive
CNC1[C@H](O)C(O[C@@H]2C(O)C(O[C@H]3O[C@H]([C@@H](C)NC)CC[C@H]3N)[C@@H](N)C[C@H]2N)OC[C@]1(C)O (some centres undefined),Potency,[1],inactive
same,Potency,[7],inactive
same,Potency,[3],inactive
same,Potency,[4],inactive
same,Potency,[5],inactive
same,Potency,[8],inactive
same,Potency,[6],inactive
same,Potency,[9],inactive
COC1CCC(C(=O)c2ccc3nc4c(cc3c2)CCCO4)CC1 (centres undefined),Potency,[1],inactive
same,Potency,[2],inactive
same,Potency,[7],18.7 µM (active)
same,Potency,[3],23.5 µM (active)
same,Potency,[6],inactive
O=C(Nc1cccc(C(F)(F)F)c1)Nc1cc(S(=O)(=O)NC2CC2)ccc1-c1ccsc1,Potency,[1],inactive
same,Potency,[7],26.4 µM (active)
same,Potency,[8],23.5 µM (active)
same,Potency,[6],inactive
same,Potency,[9],29.6 µM (active)
Clc1ccc(C2(c3ccc(-c4cn[nH]c4)cc3)CCNCC2)cc1,Potency,[7],5.26 µM (active)
same,Potency,[3],18.7 µM (active)
same,Potency,[5],inactive
same,Potency,[8],16.6 µM (active)
same,Potency,[6],inactive
CC(C)C[C@H](NC(=O)c1cc2ccccc2s1)C(=O)N1CCN(C(=O)[C@H](CO)NS(=O)(=O)c2ccc(Cl)cc2Cl)CC1,Potency,[1],inactive
same,Potency,[7],18.7 µM (active)
same,Potency,[3],23.5 µM (active)
same,Potency,[4],10.5 µM (active)
same,Potency,[5],15.3 µM (active)
same,Potency,[8],26.4 µM (active)
same,Potency,[9],14.8 µM (active)
